We go through 10 molecules from PubChem BioAssay (NCI).

The nature of experiment [1]: NCI Yeast Anticancer Drug Screen. Data for the rad50 strain (AID 155).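 Note: 0% = growth of vehicle-only cultures of the same strain.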 As to conditions: S. cerevisiae rad50 strain growth inhibition, active compounds read high. The procedure, abridged:
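Cells are treated with compound, grown, and their growth is then scored against vehicle-only cultures of the same repair-deficient yeast strain.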

A short description of experiment [2]: NCI Yeast Anticancer Drug Screen. Data for the mec2-1 strain (AID 157). Conditions: S. cerevisiae mec2-1 strain, active compounds read high. The procedure, abridged:
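Strain: mec2-1 (DNA repair/cell cycle alteration). Compound exposure, then growth measured; inhibition expressed relative to vehicle.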

A short description of experiment [3]: NCI Yeast Anticancer Drug Screen. Data for the sgs1 mgt1 strain (AID 161).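 Note: 0% = growth of cultures given vehicle only.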 As to conditions: S. cerevisiae sgs1 mgt1 strain, active compounds read high. The method in brief: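 Test agents were incubated with a DNA-repair-mutant yeast strain. Growth was then read and compared against vehicle-treated controls.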
A short description of experiment [4]: NCI Yeast Anticancer Drug Screen. Data for the cln2 rad14 strain (AID 165).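 Note: 0% = growth equal to vehicle treated cultures.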 As to conditions: S. cerevisiae cln2 rad14 strain, active compounds read high. The procedure, abridged:
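Compounds are applied to the cln2 rad14 yeast strain, and growth is then compared with that of vehicle-treated cultures to give inhibition.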

Experiment [5] in a line: NCI Yeast Anticancer Drug Screen. Data for the bub3 strain (AID 167). As to conditions: S. cerevisiae bub3 mutant strain, active compounds read high. The procedure, abridged:
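Part of a panel of yeast mutants defective in DNA damage repair or cell cycle regulation. Each strain is grown with compound, and inhibition is calculated relative to solvent-treated cultures.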

The nature of experiment [6]: NCI Yeast Anticancer Drug Screen. Data for the mlh1 rad18 strain (AID 175). As to conditions: S. cerevisiae mlh1 rad18 strain growth inhibition, active compounds read high. The method in brief:
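Read-out is yeast growth inhibition, calculated against vehicle-only controls. The compound was applied to a strain engineered with DNA damage repair alterations.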

The mark [7] stands for this setting: at 5.0 µM (retest, dose inferred, filed as 0.5).
Setting [8] is: at 50.0 µM (retest, dose inferred, filed as 5.0).

The panel holds about 79,000 compounds, 15% with a hit somewhere; the sample as a whole holds those more often. Values without a mark were called inactive. The source made the active and inactive calls. Cut-off read from the data, not from the text of the source: active = growth inhibition above about 70%; inactive = the rest.

Take `COc1ccccc1NC(=O)C1=C(C)NC(C)=C(C(=O)Nc2ccccc2OC)C1c1ccc(C2C(C(=O)Nc3ccccc3OC)=C(C)NC(C)=C2C(=O)Nc2ccccc2OC)cc1`: the growth inhibition in experiment [1] (setting [7]) is 50%; in experiment [1] (setting [8]), 86% (active); in experiment [1] (at 50.0 µM) it was 75.8% (active); in experiment [2] (setting [7]), 31%; in experiment [2] (setting [8]), 94% (active); in experiment [2] (at 50.0 µM), 81.2% (active). Moreover, the growth inhibition in experiment [3] (setting [7]) was 37%; in experiment [3] (setting [8]) it was 92% (active); in experiment [3] (at 50.0 µM), 77.5% (active); in experiment [4] (setting [7]), 38%; in experiment [4] (setting [8]) it was 77% (active); in experiment [4] (at 50.0 µM) it was 44.2%. Besides, the growth inhibition is 40% in experiment [5] (setting [7]); 95% (active) in experiment [5] (setting [8]); 85.2% (active) in experiment [5] (at 50.0 µM); 41% in experiment [6] (setting [7]); 95% (active) in experiment [6] (setting [8]); 47.9% in experiment [6] (at 50.0 µM).
On to `C=C1C(=O)C23C(O)C1CC[C@H]2C12CCCC(C)(COC(C)=O)[C@H]1[C@H](O)[C@]3(O)OC2` (stereo not given in full), for which the growth inhibition was 28% in experiment [1] (setting [7]); 94% (active) in experiment [1] (setting [8]); 90.4% (active) in experiment [1] (at 50.0 µM); 26% in experiment [2] (setting [7]); 97% (active) in experiment [2] (setting [8]); 92.2% (active) in experiment [2] (at 50.0 µM). Besides, the growth inhibition in experiment [3] (setting [7]) was 83% (active); in experiment [3] (setting [8]) it was 97% (active); in experiment [3] (at 50.0 µM) it was 92.2% (active); in experiment [4] (setting [7]) it was 77% (active); in experiment [4] (setting [8]), 96% (active); in experiment [4] (at 50.0 µM), 89.2% (active). Also, the growth inhibition in experiment [5] (setting [7]) was 22%; in experiment [5] (setting [8]) it was 96% (active); in experiment [5] (at 50.0 µM) it was 90% (active); in experiment [6] (setting [7]), 43%; in experiment [6] (setting [8]) it was 95% (active); in experiment [6] (at 50.0 µM), 89.2% (active).
For `O=[N+]([O-])c1cc(I)cc(/C=N/NS(=O)(=O)c2ccc(F)cc2)c1O`, the growth inhibition was 16% in experiment [1] (setting [7]); 36% in experiment [1] (setting [8]); 84.2% (active) in experiment [1] (at 50.0 µM); 12% in experiment [2] (setting [7]); 31% in experiment [2] (setting [8]); 77.7% (active) in experiment [2] (at 50.0 µM). Also, the growth inhibition in experiment [3] (setting [7]) was 19%; in experiment [3] (setting [8]) it was 47%; in experiment [3] (at 50.0 µM), 89.5% (active); in experiment [4] (setting [7]) it was 0%; in experiment [4] (setting [8]), 15%; in experiment [4] (at 50.0 µM) it was 77.8% (active). The growth inhibition is 3% in experiment [5] (setting [7]); 17% in experiment [5] (setting [8]); 53% in experiment [5] (at 50.0 µM); 17% in experiment [6] (setting [7]); 45% in experiment [6] (setting [8]); 93% (active) in experiment [6] (at 50.0 µM).
Turning to `Cc1ccc(C(=O)/C(Cl)=N/O)cc1`, the growth inhibition is 32% in experiment [1] (setting [7]); 99% (active) in experiment [1] (setting [8]); 98.8% (active) in experiment [1] (at 50.0 µM); 10% in experiment [2] (setting [7]); 100% (active) in experiment [2] (setting [8]); 99.1% (active) in experiment [2] (at 50.0 µM). The growth inhibition was 13% in experiment [3] (setting [7]); 100% (active) in experiment [3] (setting [8]); 97.8% (active) in experiment [3] (at 50.0 µM); 0% in experiment [4] (setting [7]); 99% (active) in experiment [4] (setting [8]); 78.7% (active) in experiment [4] (at 50.0 µM). The growth inhibition in experiment [5] (setting [7]) was 3%; in experiment [5] (setting [8]) it was 99% (active); in experiment [5] (at 50.0 µM) it was 98.8% (active); in experiment [6] (setting [7]) it was 27%; in experiment [6] (setting [8]) it was 99% (active); in experiment [6] (at 50.0 µM), 98.5% (active).
For the molecule `CCOC(=O)c1cc(C)c(O)c(C(=O)OCC)c1`, the growth inhibition was -9% in experiment [1] (setting [7]); 4% in experiment [1] (setting [8]); -0.45% in experiment [1] (at 50.0 µM); -12% in experiment [2] (setting [7]); -27% in experiment [2] (setting [8]); 16.1% in experiment [2] (at 50.0 µM). The growth inhibition in experiment [3] (setting [7]) is 1%; in experiment [3] (setting [8]), 22%; in experiment [3] (at 50.0 µM), 0.65%; in experiment [4] (setting [7]), 26%; in experiment [4] (setting [8]), 31%; in experiment [4] (at 50.0 µM), 6.8%. For the same molecule, the growth inhibition is 13% in experiment [5] (setting [7]); 27% in experiment [5] (setting [8]); 52.4% in experiment [5] (at 50.0 µM); -28% in experiment [6] (setting [7]); -9% in experiment [6] (setting [8]); -10.8% in experiment [6] (at 50.0 µM).
For the molecule `CCOC(=O)C1CN(CCCCCCN2CC(C(=O)OCC)C(=O)C2=O)C(=O)C1=O` (stereo not given), the growth inhibition in experiment [1] (setting [7]) was -11%; in experiment [1] (setting [8]), 4%; in experiment [1] (at 50.0 µM), 22.1%; in experiment [2] (setting [7]), 2%; in experiment [2] (setting [8]) it was 1%; in experiment [2] (at 50.0 µM) it was 3.1%. The growth inhibition was -21% in experiment [3] (setting [7]); 3% in experiment [3] (setting [8]); 28.5% in experiment [3] (at 50.0 µM); 4% in experiment [4] (setting [7]); 0% in experiment [4] (setting [8]); 52.9% in experiment [4] (at 50.0 µM). The growth inhibition in experiment [5] (setting [7]) was 0%; in experiment [5] (setting [8]), 2%; in experiment [5] (at 50.0 µM), 0.05%; in experiment [6] (setting [7]), -2%; in experiment [6] (setting [8]) it was 0%; in experiment [6] (at 50.0 µM), 30.4%.
Take `NC(=O)C(=CNc1nc(-c2ccc(Br)cc2)cs1)C(N)=O`: the growth inhibition in experiment [1] (setting [7]) was -5%; in experiment [1] (setting [8]) it was 92% (active); in experiment [1] (at 50.0 µM) it was 99.5% (active); in experiment [2] (setting [7]) it was -11%; in experiment [2] (setting [8]), 98% (active); in experiment [2] (at 50.0 µM), 99.5% (active). In addition, the growth inhibition in experiment [3] (setting [7]) was -3%; in experiment [3] (setting [8]), 92% (active); in experiment [3] (at 50.0 µM), 99.5% (active); in experiment [4] (setting [7]), -34%; in experiment [4] (setting [8]), 94% (active); in experiment [4] (at 50.0 µM), 98.9% (active). The growth inhibition in experiment [5] (setting [7]) is -11%; in experiment [5] (setting [8]) it was 99% (active); in experiment [5] (at 50.0 µM) it was 99.5% (active); in experiment [6] (setting [7]) it was -6%; in experiment [6] (setting [8]), 98% (active); in experiment [6] (at 50.0 µM), 99.3% (active).
In the case of `C/C(=N\Oc1ncc([N+](=O)[O-])c(O/N=C(\C)c2ccccc2)n1)c1ccccc1`, the growth inhibition in experiment [1] (setting [7]) is 52%; in experiment [1] (setting [8]), -24%; in experiment [1] (at 50.0 µM), 43.2%; in experiment [2] (setting [7]), 37%; in experiment [2] (setting [8]), -11%; in experiment [2] (at 50.0 µM), 66.8%. The growth inhibition is 53% in experiment [3] (setting [7]); -10% in experiment [3] (setting [8]); 83% (active) in experiment [3] (at 50.0 µM); 28% in experiment [4] (setting [7]); -20% in experiment [4] (setting [8]); 45.7% in experiment [4] (at 50.0 µM). In addition, the growth inhibition is 48% in experiment [5] (setting [7]); -16% in experiment [5] (setting [8]); 50.6% in experiment [5] (at 50.0 µM); 54% in experiment [6] (setting [7]); -11% in experiment [6] (setting [8]); 94.2% (active) in experiment [6] (at 50.0 µM).
With `O=[N+]([O-])c1ccc(S)c(Cl)c1`, the growth inhibition in experiment [1] (setting [7]) is 16%; in experiment [1] (setting [8]), 95% (active); in experiment [1] (at 50.0 µM), 95.5% (active); in experiment [2] (setting [7]), 20%; in experiment [2] (setting [8]), 95% (active); in experiment [2] (at 50.0 µM), 87.7% (active). The growth inhibition in experiment [3] (setting [7]) was 28%; in experiment [3] (setting [8]), 95% (active); in experiment [3] (at 50.0 µM), 90.3% (active); in experiment [4] (setting [7]), 0%; in experiment [4] (setting [8]) it was 55%; in experiment [4] (at 50.0 µM), 52.6%. The growth inhibition is 14% in experiment [5] (setting [7]); 95% (active) in experiment [5] (setting [8]); 87.2% (active) in experiment [5] (at 50.0 µM); 45% in experiment [6] (setting [7]); 95% (active) in experiment [6] (setting [8]); 93.5% (active) in experiment [6] (at 50.0 µM).
For the molecule `S=C(C#Cc1ccccc1)Nc1ccccc1`, the growth inhibition is -73% in experiment [1] (setting [7]); 87% (active) in experiment [1] (setting [8]); 99.3% (active) in experiment [1] (at 50.0 µM); -36% in experiment [2] (setting [7]); 97% (active) in experiment [2] (setting [8]); 99.4% (active) in experiment [2] (at 50.0 µM). Also, the growth inhibition in experiment [3] (setting [7]) was -30%; in experiment [3] (setting [8]), 96% (active); in experiment [3] (at 50.0 µM), 96.7% (active); in experiment [4] (setting [7]) it was -37%; in experiment [4] (setting [8]), 94% (active); in experiment [4] (at 50.0 µM), 99% (active). Further, the growth inhibition in experiment [5] (setting [7]) was -47%; in experiment [5] (setting [8]) it was 96% (active); in experiment [5] (at 50.0 µM), 99% (active); in experiment [6] (setting [7]), -93%; in experiment [6] (setting [8]), 94% (active); in experiment [6] (at 50.0 µM), 99% (active).
